These results are taken from PubChem BioAssay.

This assay relates to XIP peptide (Xip251-270). In words: small-molecule binders of XIP peptide, primary screen, biochemical, small-molecule microarray, fluorescence 635/667 nm, 0.5 µg/mL protein (AID 1183). The settings on record: small-molecule microarray binding, fluorescence 635 nm; higher = more signal.
On to `COc1ccc([Si](C)(C)[C@H]2[C@H](CC(=O)N3Cc4ccccc4C[C@H]3CO)O[C@@]3(C(=O)N(C)c4ccccc43)[C@@H]2C)cc1`, for which the composite z-score stood at 0.808. On to `O=C1O[C@H](Cc2ccccc2)[C@@H]2[C@H]3C=CCCC=C3CN2[C@H]1Cc1ccc(O)cc1`, for which the composite z-score was -0.61.

For the molecule `CCOc1cc(C(O)C2C=CC3C(=O)N(c4ccccc4)C(=O)C3N2Nc2ccccc2F)ccc1O` (configuration not stated), the composite z-score was -0.213. As for `[N-]=[N+]=NCc1ccccc1[C@@H]1OC(c2ccc(OCCCO)cc2)=N[C@]1(Cc1ccccc1N=[N+]=[N-])C(=O)O`, the composite z-score came out at 0.722. With `[N-]=[N+]=Nc1ccccc1C[C@@]1(C(=O)NCC(O)CO)N=C(c2ccc(OCCCO)cc2)O[C@@H]1c1ccccc1` (some centres not stated), the composite z-score was found to be 0.75. The value for `C=CCC(OC(C)=O)[C@@H]1[C@@H](N(Cc2ccc(-c3cccc(C(F)(F)F)c3)o2)C(=O)Cc2ccc(F)cc2)c2cc(OCCCO)ccc2N1C(=O)Cc1ccc2ccccc2c1` (some centres not stated) was -0.293; that for `COc1cc(CO)cc(I)c1O[C@H]1C=C(C(=O)NCCO)C[C@@H]2O[C@H]12` was 0.347; that for `CCCC=C(CCC)[C@@H](NC(=O)OCC(C)C)c1ccc(C(=O)OC)cc1` was 0.279. The value for `COC(=O)[C@@]1(Cc2ccc(F)cc2)[C@H]2c3cc(C(=O)N(C)C)n(CCc4ccc(O)c(O)c4)c3C[C@H]2CN1C(=O)c1ccccc1` was 0.162; that for `CC(C)=CCCC(C)=CC(O)C1C=CC2C(=O)NC(=O)C2N1Nc1ccc(Cl)cc1Cl` (configuration not stated) was 0.171; that for `Cc1ccc(F)cc1S(=O)(=O)N[C@H]1CCN(Cc2ccc(OC(C)C)cc2)C1` was 0.338.

On to `COCCOC(=O)N1C(=O)[C@@]2(c3cc(C#CCCO)ccc31)[C@H](c1ccccc1OCCO)N1[C@H](c3ccccc3)[C@H](c3ccccc3)OC(=O)[C@H]1[C@@H]2C(N)=O`, for which the composite z-score is 0.732.
